Hits are enriched below; roughly 2.3% of the tested compounds scored in any of these assays.
A549 viability: kills or reduces viability of A549 cells in Nrf2 counter-screen | A549 ARE-Fluc cells, CellTiter-Fluor viability, 18-24 h | Potency, µM (titrated, usually from 46 µM), for the others: at the top dose activity change, negative = cytotoxicity, hits mostly inhibitors | actives 0.16% (n = 390,000); also: potency is read from the fitted curve at half-maximal effect; % is scaled to controls: 0 for no effect and ±100 for the full control effect
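Cytotoxicity counterscreen: CellTiter-Fluor fluorescence was measured in A549 ARE_Fluc cells after 18-24 h of compound exposure in a concentration series. The subsequent BugLite luminescent read reports ARE-luciferase activity.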
Nrf2 inh: blocks Nrf2 signaling; A549 ARE-Fluc reporter, luciferase luminescence, 18-24 h; Potency, µM (highest dose often 46 µM), for inactives: at the top dose activity change, negative = inhibition, usual class: inhibitors; actives 2.1% (n = 360,000); also: potency is read from the fitted curve at half-maximal effect; % is scaled to controls: 0 for no effect and ±100 for the full control effect; nearly all actives have a fitted effect of over 60% in size
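Nrf2 activity is the BugLite luminescence, read 15 min after reagent at room temperature, following CellTiter-Fluor cytotoxicity readout (30 min, 37C). Compound titrations were applied for 18-24 h to 5000 A549 ARE_Fluc cells/well in 5% FBS OPTI-MEM.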
IL2 activator: activates IL-2 in a cell-based reporter assay; actives 0.065% (n = 360,000); activation, % (series mostly up to about 46 µM); IL-2 activation reporter assay, cell-based qHTS; stimulated with anti-CD3/CD4/CD28 beads; in transgenic mouse T cells; in the data active = activation above about 50%; inconclusive = mostly about 30% to 49%; also: 0% is about no effect
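Using fluorescent plate cytometry, EGFP and DsRed are detected in transgenic mouse T cells stimulated 18 h at 37 degrees C with antibody-coated beads after 60 min compound pretreatment.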
Nrf2 activator: activators of Nrf2 (ARE) signaling. actives 0.31% (n = 410,000). AREc32 ARE-luciferase reporter (MCF7-derived line), luminescence, 24 h. Potency, µM (top dose mostly 46.1 µM), inactives show top-dose activation, most hits filed as activators; also: potency is read from the fitted curve at half-maximal effect; % of control where 0% means no effect; nearly all actives have a fitted effect of over 65% in size
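Quantitative high-throughput format: AREc32 reporter cells, 1000 per well, received compound by pin transfer and were incubated 24 hr at 37 deg C, 5% CO2, before Steady-Glo luminescence detection.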
* marks the source's active call; other numbers are inactive results; [ ] = remark or other dose. Unless noted, calls follow the shape of the dose curve; as a rule, active = well fitted curve in the direction sought with a large enough effect; inconclusive = small, poorly fitted or top-dose-only effect, or another doubt; inactive = no such curve, though single readings can be large; an effect the other way counts as inactive or inconclusive.

What do the screens show for `O=C(CSc1ccc(-c2ccco2)nn1)N1CCCC1`?
A549 viability: -8%; Nrf2 inh: 14%; IL2 activator: -1; Nrf2 activator: 10µM*

What do the screens show for `C=CCNc1ncnc2c1cnn2-c1ccc(C)cc1C`?
A549 viability: -5%; Nrf2 inh: 9%; IL2 activator: -2; Nrf2 activator: 1%

Results for Cc1noc(C)c1-c1ccc2ncnc(NCc3cc(F)cc(F)c3)c2c1 ?
A549 viability: -3%; Nrf2 inh: inconclusive

What do the screens show for `CC(=O)Nc1ccc(OCc2cccc(-c3nc4ccccc4c(=O)n3Cc3ccco3)c2)cc1`?
A549 viability: -15%; Nrf2 inh: inconclusive

What do the screens show for `CN(Cc1nccn1C)C(=O)c1cc(COc2cccc(C(F)(F)F)c2)on1`?
A549 viability: inconclusive; Nrf2 inh: -6%; IL2 activator: -3; Nrf2 activator: 4%

How did O=S(=O)(c1ccc(Oc2ccc3c(c2)OCO3)c(S(=O)(=O)N2CCOCC2)c1)N1CCOCC1 do in these assays?
A549 viability: -1%; Nrf2 inh: -10%

Results for Cc1ccc(-c2nc(NC(=O)c3nn(C)cc3[N+](=O)[O-])sc2C)cc1 ?
A549 viability: inconclusive; Nrf2 inh: 18µM*; IL2 activator: -3; Nrf2 activator: -5%

How did O=C(Nc1ccc(F)cc1)N1CCCN(c2nccc(C(F)(F)F)n2)CC1 do in these assays?
A549 viability: inconclusive; Nrf2 inh: 12µM*; IL2 activator: -1; Nrf2 activator: -1%

Results for COc1cc(OC)c(NC(=O)CN2C(=O)CCn3nc(-c4cccn4C)cc32)cc1Cl ?
A549 viability: 0%; Nrf2 activator: 1%

How did COc1cccc(Nc2ccc([N+](=O)[O-])c3nonc23)c1 do in these assays?
A549 viability: 18µM*; Nrf2 inh: inconclusive; IL2 activator: -3; Nrf2 activator: 7%[9.22 µM]

How did NC(=O)c1cc2c3ccccc3ccn2c1-c1ccccc1 do in these assays?
A549 viability: -10%; Nrf2 inh: 12%; IL2 activator: -1; Nrf2 activator: 10µM*

What do the screens show for `Cc1cc2c(s1)c1cnn(Cc3ccc(C(C)C)cc3)c(=O)c1n2C`?
A549 viability: 3%; Nrf2 inh: -18%

How did Cc1ccc(NC(=O)C2CCN(S(=O)(=O)c3cccs3)CC2)cc1C do in these assays?
A549 viability: -22%; Nrf2 inh: 26µM*; IL2 activator: -1; Nrf2 activator: 3%

What do the screens show for `Cc1ccc2nc(SC(C)C(=O)Nc3cccc([N+](=O)[O-])c3)[nH]c2c1` (configuration not stated)?
A549 viability: -15%; Nrf2 inh: 21µM*; IL2 activator: -6; Nrf2 activator: 7%

How did Cc1onc(-c2ccccc2)c1C(=O)Nc1ncc([N+](=O)[O-])s1 do in these assays?
A549 viability: inconclusive; Nrf2 inh: 10µM*; IL2 activator: -1; Nrf2 activator: 7%

What do the screens show for `Cc1cc2c(s1)c1cnn(Cc3ccc(Cl)c(Cl)c3)c(=O)c1n2C`?
A549 viability: 0%; Nrf2 inh: 13%

Results for Nc1ccc(Sc2cnn(-c3ccccc3)c(=O)c2Cl)cc1 ?
A549 viability: -6%; Nrf2 inh: 4%; IL2 activator: 0; Nrf2 activator: 16µM*

How did CCN(CC)S(=O)(=O)c1cccc(C(=O)Nc2sc3c(c2C#N)CCC(C)C3)c1 (configuration not stated) do in these assays?
A549 viability: -1%; Nrf2 inh: -29%; Nrf2 activator: -1%

Results for COc1ccc(Cn2c(CCC(=O)NCc3cccc(Cl)c3)nc3cccnc32)cc1 ?
A549 viability: 1%; Nrf2 inh: 8%; Nrf2 activator: 4%

Results for Cc1cc(NC(=O)C2CCCN2C(=O)Nc2cccc(Cl)c2)ccc1-n1cnnn1 (configuration not stated) ?
A549 viability: -3%; Nrf2 inh: 16µM*; IL2 activator: -2; Nrf2 activator: -1%

How did CNC(=O)CSc1nc2cc(S(=O)(=O)Nc3ccc(OC)cc3)ccc2o1 do in these assays?
A549 viability: -2%; Nrf2 inh: -15%; IL2 activator: -3; Nrf2 activator: -1%

How did COc1cc(/C=N\NC(=O)c2cccnc2)ccc1OC(=O)c1ccccc1Cl do in these assays?
A549 viability: -5%; Nrf2 inh: 15µM*; IL2 activator: -4; Nrf2 activator: 3%

What do the screens show for `COc1ccc(-c2nn(C)c3sc(C(=O)Nc4cc(OC)c(OC)c(OC)c4)cc23)cc1OC`?
A549 viability: inconclusive; Nrf2 inh: 23µM*; Nrf2 activator: 4%

Results for Cc1ccc(S(=O)(=O)N2CCN(c3nc(-c4cccs4)nc4cccnc34)CC2)cc1 ?
A549 viability: -1%; Nrf2 inh: 6%

Results for C1=C(c2ccccc2)Nc2ncnn2C1c1ccccc1 (configuration not stated) ?
A549 viability: -2%; Nrf2 inh: 12%; IL2 activator: 0; Nrf2 activator: 7.1µM*

Results for COc1cccc2c1cc1c(=O)n(CC(=O)N3CCN(c4cccc(C(F)(F)F)c4)CC3)nc(C)n12 ?
A549 viability: 1%; Nrf2 inh: 4%; Nrf2 activator: 0%

Results for CCOc1ccc(C(=O)c2oc3ccccc3c2NC(=O)c2cc(=O)c3ccc(C)cc3o2)cc1 ?
A549 viability: 1%; Nrf2 inh: 34%; Nrf2 activator: -1%

How did COc1ccc(C(=O)/C=C/c2cc(OC)c(O)c(OC)c2)c(F)c1 do in these assays?
A549 viability: -2%; Nrf2 inh: -26%; IL2 activator: 1; Nrf2 activator: 16µM*

Results for Cc1c2cc(O)c(=O)cc-2oc2cc(O)c(O)cc12 ?
Nrf2 inh: inconclusive; IL2 activator: 9; Nrf2 activator: -1%

How did Cc1ccc(-n2c(-c3ccccc3)c[n+]3c2CCc2ccccc2-3)c(C)c1 do in these assays?
A549 viability: inconclusive; Nrf2 inh: 4.1µM*; IL2 activator: -4; Nrf2 activator: 10%

How did CN(CCCN(Cc1ccc(Cl)cc1)c1ccc(Br)cn1)C(=S)NCCCc1cnc[nH]1 do in these assays?
A549 viability: 0%; Nrf2 inh: inconclusive

Results for COc1ccc(C2=NN(C(=O)c3cccs3)C(c3ccccc3O)C2)cc1 (configuration not stated) ?
A549 viability: inconclusive; Nrf2 inh: 23µM*; IL2 activator: -3; Nrf2 activator: 0%

How did CC(C)c1nnc(NC(=O)c2c(O)c3cccc4c3n(c2=O)CCC4)s1 do in these assays?
A549 viability: inconclusive; Nrf2 inh: 16µM*; IL2 activator: 1; Nrf2 activator: 2%

How did Cc1ccn2c(Nc3ccccc3C)c(-c3ccccn3)nc2c1 do in these assays?
A549 viability: inconclusive; Nrf2 inh: inconclusive; IL2 activator: 0; Nrf2 activator: 2%

How did CC(C)C[C@@H](COCc1ccc(C(F)(F)F)cc1)N1CCN(C(=O)c2ccc(C(F)(F)F)cc2)CCC1=O do in these assays?
IL2 activator: -1; Nrf2 activator: 1%

From PubChem
